# Laboratory results reported in article PMC11062922 (Nature Chemical Biology, 2023).
# Read-outs that look alike come from different tables or passages of the source.
# Tests used:
# Parameters in all cases: species or system human, MV4-11 + K-562 + COLO205 + SK-N-BE2 + OVCAR-8
# [1] = tested on: CDK6; conditions: read-out: apparent Kd, n = 1
# [2] = tested on: PIP4K2C; conditions: read-out: apparent Kd; compound concentrations:100 nM and 1000 nM (sheet 'Samples'); n = 1
# [3] = tested on: CSNK1G1; conditions: read-out: apparent Kd; compound concentrations:100 nM and 1000 nM (sheet 'Samples'); n = 1
# [4] = tested on: SLK; conditions: read-out: apparent Kd; compound concentrations:100 nM and 1000 nM (sheet 'Samples'); n = 1
# [5] = tested on: PRKAA1; conditions: read-out: apparent Kd; compound concentrations:100 nM and 1000 nM (sheet 'Samples'); n = 1
# [6] = tested on: PRKAA2; conditions: read-out: apparent Kd, n = 1
# [7] = tested on: STK4; conditions: read-out: apparent Kd, n = 1
# [8] = tested on: MELK; conditions: read-out: apparent Kd; compound concentrations:100 nM and 1000 nM (sheet 'Samples'); n = 1
# [9] = tested on: COX5A; conditions: read-out: apparent Kd, n = 1
# [10] = tested on: DCTPP1; conditions: read-out: apparent Kd; compound concentrations:100 nM and 1000 nM (sheet 'Samples'); n = 1
# [11] = tested on: NNT; conditions: read-out: apparent Kd, n = 1
# [12] = tested on: ILK; conditions: read-out: apparent Kd, n = 1
# [13] = tested on: PRKAG2; conditions: read-out: apparent Kd, n = 1
# [14] = tested on: STK26; conditions: read-out: apparent Kd, n = 1
# [15] = tested on: MAP3K11; conditions: read-out: apparent Kd; compound concentrations:100 nM and 1000 nM (sheet 'Samples'); n = 1
# [16] = tested on: MARK4; conditions: read-out: apparent Kd; compound concentrations:100 nM and 1000 nM (sheet 'Samples'); n = 1
# [17] = tested on: STRADA; conditions: read-out: apparent Kd, n = 1
# [18] = tested on: CDK7; conditions: read-out: apparent Kd, n = 1
# [19] = tested on: PRKX;PRKY; conditions: read-out: apparent Kd; compound concentrations: 100 nM and 1000 nM (sheet 'Samples'), CATDS: 3.2948163641369002E-2; n = 1
# [20] = compound concentrations:100 nM and 1000 nM (sheet 'Samples')
smiles,measurement,setting,value
N#Cc1cccc(Nc2nccc(-c3cnn4ncccc34)n2)c1 [GW778894X],potency estimated from few doses,[1]; [20],1970 nM
same,potency estimated from few doses,[2],113 nM
Nc1nc(N)c2nc(-c3ccccc3)[nH]c2n1 [SKF-12778],potency estimated from few doses,[3],924 nM
CC(=O)c1c(-c2ccncc2)[nH]c(-c2ccncc2)c1C [GW493036X],potency estimated from few doses,[3],717 nM
COc1cc2ncn(-c3cc(OCc4cccs4)c(C(N)=O)s3)c2cc1OC [GSK312948A],potency estimated from few doses,[4],262 nM
Cl.Cn1c(=O)c(Cc2ccc(F)cc2F)cc2cnc(NC3CCOCC3)nc21 [RO3308757-001],potency estimated from few doses,[5],706 nM
same,potency estimated from few doses,[6]; [20],1190 nM
Cn1cc(-c2cnc(N)c3c(-c4ccc5c(c4)CCN5C(=O)Cc4ccccc4)csc23)cn1 [GSK2593074A],potency estimated from few doses,[7]; [20],1130 nM
COc1cc(/C=N/Nc2ncnc3[nH]ncc23)ccc1O [GW578748X],potency estimated from few doses,[8],2390 nM
O=S(=O)(c1ccc(-c2ccnc3[nH]ccc23)cc1)N1CCCC1 [GSK846226A],potency estimated from few doses,[9]; [20],848 nM
same,potency estimated from few doses,[10],2150 nM
same,potency estimated from few doses,[11]; [20],2150 nM
COc1cc2ncn(-c3cc(OCCCc4ccccc4)c(C(N)=O)s3)c2cc1OC [GSK205189A],potency estimated from few doses,[5],1020 nM
COc1cc2ncn(-c3cc(OCc4sccc4Cl)c(C(N)=O)s3)c2cc1OC [GSK448459A],potency estimated from few doses,[4],434 nM
Cc1ccc(NC(=O)c2ccc(Cl)cc2)cc1-c1ccc(C(=O)Nc2ccncc2)cc1 [GSK1398467A],potency estimated from few doses,"[11]; compound concentrations: 100 nM and 1000 nM (sheet 'Samples'), CATDS: 0.228122835279086",956 nM
Cn1cc(C2=C(c3cn(CCCCCO)c4ccccc34)C(=O)NC2=O)c2ccccc21 [RO0318053-000],potency estimated from few doses,"[6]; compound concentrations: 100 nM and 1000 nM (sheet 'Samples'), CATDS: 8.4372577909481605E-2",1450 nM
Clc1ccc(-c2nn3ncccc3c2-c2ccnc(Nc3ccccc3)n2)cc1 [GW829055X],potency estimated from few doses,"[12]; compound concentrations: 100 nM and 1000 nM (sheet 'Samples'), CATDS: 5.2015680047351402E-2",690 nM
same,potency estimated from few doses,"[11]; compound concentrations: 100 nM and 1000 nM (sheet 'Samples'), CATDS: 0.15486403103885801",130 nM
same,potency estimated from few doses,"[13]; compound concentrations: 100 nM and 1000 nM (sheet 'Samples'), CATDS: 5.2406473036639797E-2",681 nM
Cc1ccc(-n2nc(C(C)(C)C)cc2NC(=O)Nc2ccc(OCCN3CCOCC3)cc2)cc1 [BIRB0876BS],potency estimated from few doses,[9]; [20],963 nM
same,potency estimated from few doses,[12]; [20],1870 nM
Fc1cccc(COc2ccc(Nc3ncncc3C#Cc3ccccc3)cc2Cl)c1 [GW651576X],potency estimated from few doses,"[12]; compound concentrations: 100 nM and 1000 nM (sheet 'Samples'), CATDS: 6.7664406837509503E-2",1010 nM
same,potency estimated from few doses,"[11]; compound concentrations: 100 nM and 1000 nM (sheet 'Samples'), CATDS: 5.0215020986353498E-2",1770 nM
same,potency estimated from few doses,"[13]; compound concentrations: 100 nM and 1000 nM (sheet 'Samples'), CATDS: 5.1701945188740897E-2",1670 nM
same,potency estimated from few doses,"[14]; compound concentrations: 100 nM and 1000 nM (sheet 'Samples'), CATDS: 5.7539827795964102E-2",1350 nM
NC(=O)c1cccnc1COc1cc(-c2ccc(N3CCOCC3)nc2)cc2ncccc12 [BI01125081],potency estimated from few doses,[10],1970 nM
same,potency estimated from few doses,[15],1890 nM
Nc1c(C(=O)c2ccccc2)cnn1-c1ccc(F)cc1 [RO1151246-000],potency estimated from few doses,[1]; [20],2120 nM
same,potency estimated from few doses,[15],1920 nM
same,potency estimated from few doses,[16],1290 nM
same,potency estimated from few doses,[6]; [20],1780 nM
same,potency estimated from few doses,[14]; [20],1890 nM
same,potency estimated from few doses,[17]; [20],1830 nM
COc1cc2ncn(-c3cc(O[C@H](C)c4ccccc4Cl)c(C(N)=O)s3)c2cc1OC [GSK237701A],potency estimated from few doses,[13]; [20],1520 nM
same,potency estimated from few doses,[4],782 nM
Cc1[nH]nc2c1N=C(c1ccccc1Cl)c1cc([N+](=O)[O-])ccc1N2 [RO0274406-000],potency estimated from few doses,"[9]; compound concentrations: 100 nM and 1000 nM (sheet 'Samples'), CATDS: 8.1877347137814999E-2",832 nM
CCCN1CCC(Oc2cc(Nc3nc(Nc4cccc(F)c4C(N)=O)c4cc[nH]c4n3)c(OC)cc2Cl)CC1 [GSK1713088A],potency estimated from few doses,"[1]; compound concentrations: 100 nM and 1000 nM (sheet 'Samples'), CATDS: 0.18030383020801999",2000 nM
same,potency estimated from few doses,"[18]; compound concentrations: 100 nM and 1000 nM (sheet 'Samples'), CATDS: 0.191679480220071",1740 nM
COc1ccc(COc2ccc(Cc3cnc(N)nc3N)cc2OC)cc1 [GW632580X],potency estimated from few doses,[11]; [20],1910 nM
COc1ccc(C2=C(c3cn(C)c4ccccc34)C(=O)NC2=O)cc1OC [RO3206363-000],potency estimated from few doses,[19],1620 nM
same,potency estimated from few doses,"[14]; compound concentrations: 100 nM and 1000 nM (sheet 'Samples'), CATDS: 3.3943818014748203E-2",1450 nM
same,potency estimated from few doses,"[7]; compound concentrations: 100 nM and 1000 nM (sheet 'Samples'), CATDS: 7.8788816860825395E-2",166 nM
same,potency estimated from few doses,"[17]; compound concentrations: 100 nM and 1000 nM (sheet 'Samples'), CATDS: 3.11031335260477E-2",2050 nM
COc1cc(F)c(F)c(F)c1C(=O)c1cnc(NC2CCN(S(C)(=O)=O)CC2)nc1N [RO4600703-000],potency estimated from few doses,[18]; [20],821 nM
same,potency estimated from few doses,[4],471 nM
